As usually defined, the inhibition is the drop in the measured response relative to a control, in per cent.

Test [1] can be described thus: antimalarial activity against Dd2 strain (AID 2302;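 active = growth inhibition above 50% at the single 2 µM test dose, taken to imply half-maximal potency below 2 µM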;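 note: 0% = DMSO untreated growth and 100% = chloroquine plus artemisinin killed control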). Particulars: P. falciparum Dd2 in RBCs, LDH growth readout, 72 h; at 2 µM; hits give high values.
Test [2] in a line: HepG2 cytotoxicity, primary screen, cytotoxicity control for P. falciparum antimalarial project, cell-based, ATP luminescence (AID 2303;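 active = inhibition above 50%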;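 note: 0% = DMSO wells and 100% = digitonin-killed cells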). The following applies: HepG2 viability, 24-48 h, at 10 µM, hits give high values.
Test [3] addresses L-lactate dehydrogenase (Plasmodium falciparum (isolate CDC / Honduras)) (UniProt Q27743). Briefly: PfLDH activity inhibition – cell lysate, 3D7 strain, counter-screen for P. falciparum growth inhibition project (AID 2304).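 Note: 0% = vehicle and 100% = reference inhibitor.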 The following applies: P. falciparum 3D7 crude extract, LDH APAD/NBT absorbance; at 2 µM; hits give high values. On the technique in general: Counterscreens check selectivity or assay interference.

Test [4] can be described thus: inhibition of 3D7 malaria parasite growth – strain 3D7 (AID 2306).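 Note: 0% = DMSO wells and 100% = chloroquine plus artemisinin control wells.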 Particulars: P. falciparum 3D7 erythrocytic growth, LDH absorbance, 72 h; at 2 µM; hits give high values.
For test [5], the target named is Calcium-dependent protein kinase 1 (Plasmodium falciparum (isolate 3D7)) (UniProt P62344). Briefly: PfCDPK1 kinase inhibitors, biochemical, TCAMS library (AID 1159585; cut-off not given, nearly all actives have IC50 up to about 0.98 µM;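 note: inhibitors leave more ATP so luminescence rises with inhibition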). The following applies: recombinant PfCDPK1, Kinase-Glo ATP depletion luminescence.
Sequence of Calcium-dependent protein kinase 1 (Plasmodium falciparum (isolate 3D7)) (P62344 whole entry, looked up): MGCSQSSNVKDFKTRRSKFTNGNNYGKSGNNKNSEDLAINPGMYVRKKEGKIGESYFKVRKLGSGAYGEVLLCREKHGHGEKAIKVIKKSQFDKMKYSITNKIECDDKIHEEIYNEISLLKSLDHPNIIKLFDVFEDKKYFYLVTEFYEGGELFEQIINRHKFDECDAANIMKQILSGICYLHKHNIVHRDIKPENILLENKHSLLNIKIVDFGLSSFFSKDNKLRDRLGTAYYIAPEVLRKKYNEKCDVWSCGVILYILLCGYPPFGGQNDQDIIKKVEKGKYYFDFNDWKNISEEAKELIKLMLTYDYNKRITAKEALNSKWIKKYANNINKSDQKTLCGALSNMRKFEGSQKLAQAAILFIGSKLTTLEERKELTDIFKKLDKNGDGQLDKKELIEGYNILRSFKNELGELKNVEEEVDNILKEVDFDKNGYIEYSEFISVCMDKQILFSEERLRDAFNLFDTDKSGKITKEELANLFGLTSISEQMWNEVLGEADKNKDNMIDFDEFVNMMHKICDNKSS
For test [6], the target named is Plasmodium falciparum protein kinase 6 (PK6, PF3D7_1337100) (UniProt Q8IDW1). Briefly: PfPK6 kinase inhibitors, biochemical, TCAMS library (AID 1159586). The following applies: recombinant PfPK6, Kinase-Glo ATP depletion luminescence. (In general: Kinase-Glo measures the ATP left after a reaction by luminescence.)
Sequence of Plasmodium falciparum protein kinase 6 (PK6, PF3D7_1337100) (Q8IDW1 1-305): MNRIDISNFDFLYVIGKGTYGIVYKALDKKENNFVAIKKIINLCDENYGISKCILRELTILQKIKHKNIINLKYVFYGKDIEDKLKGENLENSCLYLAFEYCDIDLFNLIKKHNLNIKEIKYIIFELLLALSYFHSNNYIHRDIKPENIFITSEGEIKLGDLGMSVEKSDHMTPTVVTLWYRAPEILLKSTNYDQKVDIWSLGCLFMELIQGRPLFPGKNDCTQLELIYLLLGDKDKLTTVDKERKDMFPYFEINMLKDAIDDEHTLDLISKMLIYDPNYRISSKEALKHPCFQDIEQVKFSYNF
For test [7], the target named is Protein kinase 7 (PK7), Plasmodium falciparum 3D7 (PF3D7_0213400) (UniProt Q7YTF7). Briefly: inhibition of Plasmodium PK7 catalytic activity – biochemical, TCAMS antimalarial set, Kinase-Glo luminescence (AID 1159587). Particulars: recombinant PfPK7, Kinase-Glo ATP depletion luminescence.
Sequence of Protein kinase 7 (PK7), Plasmodium falciparum 3D7 (PF3D7_0213400) (Q7YTF7 1-343): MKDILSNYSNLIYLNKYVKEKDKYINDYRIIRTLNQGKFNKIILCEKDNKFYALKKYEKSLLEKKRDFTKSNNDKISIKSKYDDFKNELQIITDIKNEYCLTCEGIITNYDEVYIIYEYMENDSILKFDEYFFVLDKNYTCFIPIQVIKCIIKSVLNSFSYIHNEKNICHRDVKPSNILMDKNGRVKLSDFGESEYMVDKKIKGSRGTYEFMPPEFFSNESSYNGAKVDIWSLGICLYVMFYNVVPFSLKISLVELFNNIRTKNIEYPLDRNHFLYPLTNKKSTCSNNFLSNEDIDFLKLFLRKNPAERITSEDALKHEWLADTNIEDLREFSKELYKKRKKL
The target in test [8] is Calcium-dependent protein kinase 4 (Plasmodium falciparum (isolate 3D7)) (UniProt Q8IBS5). Briefly: PfCDPK4 kinase inhibitors, biochemical, TCAMS library (AID 1159588; cut-off not given, nearly all actives have IC50 up to about 0.91 µM). Particulars: recombinant PfCDPK4, Kinase-Glo ATP depletion luminescence.
Sequence of Calcium-dependent protein kinase 4 (Plasmodium falciparum (isolate 3D7)) (Q8IBS5 whole entry, looked up): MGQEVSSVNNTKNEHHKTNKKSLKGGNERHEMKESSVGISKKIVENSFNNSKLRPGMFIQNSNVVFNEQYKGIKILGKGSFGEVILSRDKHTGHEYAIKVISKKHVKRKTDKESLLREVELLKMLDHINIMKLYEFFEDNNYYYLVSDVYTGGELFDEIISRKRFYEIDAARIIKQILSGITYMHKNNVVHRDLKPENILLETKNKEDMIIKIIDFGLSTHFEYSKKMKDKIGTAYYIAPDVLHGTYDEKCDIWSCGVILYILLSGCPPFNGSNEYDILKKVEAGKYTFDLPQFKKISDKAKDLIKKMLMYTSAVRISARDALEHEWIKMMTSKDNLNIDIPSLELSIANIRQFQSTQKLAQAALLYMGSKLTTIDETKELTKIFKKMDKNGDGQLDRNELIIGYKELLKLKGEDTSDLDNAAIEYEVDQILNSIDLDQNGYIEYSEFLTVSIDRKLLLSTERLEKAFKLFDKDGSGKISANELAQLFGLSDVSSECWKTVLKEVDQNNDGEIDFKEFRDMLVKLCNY

SMILES strings stand for the structures. A number with no mark means an inactive call. For some assays here: Entries with a potency or affinity are not part of this list. Active and inactive are the calls of the source. Unless noted, the rule behind the calls is not given here.

Sequence of L-lactate dehydrogenase (Plasmodium falciparum (isolate CDC / Honduras)) (Q27743 whole entry, looked up): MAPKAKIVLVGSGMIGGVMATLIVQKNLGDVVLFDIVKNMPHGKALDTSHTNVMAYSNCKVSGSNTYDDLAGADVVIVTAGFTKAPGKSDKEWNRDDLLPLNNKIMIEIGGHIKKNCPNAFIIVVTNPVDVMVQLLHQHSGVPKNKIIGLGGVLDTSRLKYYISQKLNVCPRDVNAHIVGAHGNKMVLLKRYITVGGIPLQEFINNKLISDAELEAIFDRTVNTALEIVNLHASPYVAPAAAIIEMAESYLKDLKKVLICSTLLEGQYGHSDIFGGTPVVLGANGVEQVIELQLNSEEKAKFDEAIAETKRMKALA

In the case of `CCOc1ccc(-n2nc3c(Cl)nnc(-c4ccccc4)c3c2-c2ccccc2)cc1`, the growth inhibition was 99% (active) in test [1] and 96% (active) in test [4]. For the same molecule, the inhibition in test [2] is 0%; in test [3], 9%. Besides, the outcome in test [5], in test [6], in test [7] and in test [8] was inactive.
`CC(C)(C)c1ccc(CNC(=O)c2cc(CNC3CCC(N)CC3)ccc2O)cc1` (configuration not stated): the results for the growth inhibition in test [1] and in test [4] were 1% and 94% (active), respectively. For the same molecule, the inhibition in test [2] was 1%; in test [3] it was 0%. Also, the result in test [5], in test [6], in test [7] and in test [8] was inactive.
Turning to `COc1ccc(CCN2CCC(CN(C)Cc3cnn(-c4ccccc4)c3)CC2)cc1`, the growth inhibition in test [1] is 5%; in test [4], 90% (active). Moreover, the results for the inhibition in test [2] and in test [3] were 25% and -1%, respectively. For the same molecule, the outcome in test [5], in test [6], in test [7] and in test [8] was inactive.
Take `O=C(NC1CCN(c2ccnc3cc(Cl)ccc23)C1)c1cccc(F)c1` (configuration not stated): the growth inhibition is 98% (active) in test [1] and 95% (active) in test [4]. Besides, the inhibition in test [2] was 30%; in test [3], 1%. The outcome in test [5], in test [6], in test [7] and in test [8] was inactive.
Consider `Cc1cc(=O)c(-c2ccc(Oc3ccc(C(F)(F)F)cc3)cc2)c(C)n1O`, for which the values for the growth inhibition in test [1] and in test [4] were 78% (active) and 94% (active), respectively. For the same molecule, the figures for the inhibition in test [2] and in test [3] were 18% and 0%, respectively. Moreover, the outcome in test [5], in test [6], in test [7] and in test [8] was inactive.
Take `OCC1CCN(Cc2cccc(-c3ccc(-c4nc5ccc(C(F)(F)F)cc5[nH]4)cc3)c2)CC1`: the growth inhibition in test [1] is 95% (active); in test [4], 101% (active). Moreover, the figures for the inhibition in test [2] and in test [3] were 25% and -3%, respectively. For the same molecule, the outcome in test [5], in test [6], in test [7] and in test [8] was inactive.
Turning to `Cc1cccc2[nH]c(-c3ccc(-c4ccc(CNCc5cnn(-c6ccccc6)n5)cc4)cc3)nc12`, the results for the growth inhibition in test [1] and in test [4] were 99% (active) and 101% (active), respectively. Moreover, the figures for the inhibition in test [2] and in test [3] were 35% and -4%, respectively. Also, the outcome in test [5], in test [6], in test [7] and in test [8] was inactive.
Take `COc1ccc(C(=O)NCc2ccc(N)nc2C)cc1Nc1ncc(-c2cccc(N(C)C)c2)cn1`: the growth inhibition was 68% (active) in test [1] and 89% (active) in test [4]. Also, the figures for the inhibition in test [2] and in test [3] were 9% and -1%, respectively. Moreover, the outcome in test [5], in test [6], in test [7] and in test [8] was inactive.
As to `CCNc1cc(C(=O)N[C@@H](Cc2ccccc2)[C@H](O)CNC2(CC)CCCCC2)cc(N2CCCCS2(=O)=O)c1`, the growth inhibition in test [1] and in test [4] was 98% (active) each time. Also, the inhibition in test [2] is 3%; in test [3] it was -3%. In addition, the result in test [5], in test [6], in test [7] and in test [8] was inactive.
Take `O=C(NCC1CC1)C1CCN(C(c2ccccc2)c2cc(F)cc(F)c2)CC1` (configuration not stated): the growth inhibition in test [1] is 95% (active); in test [4], 99% (active). The inhibition in test [2] is -3%; in test [3], 9%. Further, the outcome in test [5], in test [6], in test [7] and in test [8] was inactive.
In the case of `Cc1ccccc1C1CCN(C2CCC(NC(=O)/C=C/c3cccc(Cl)c3F)CC2)CC1` (configuration not stated), the growth inhibition in test [1] is 37%; in test [4], 101% (active). Besides, the inhibition in test [2] was 87% (active); in test [3], 4%. The outcome in test [5], in test [6], in test [7] and in test [8] was inactive.
Turning to `COc1ccc(C2C(C(=O)OC3CCCC3)=C(C)NC3=C2C(=O)CCC3)cc1Br` (configuration not stated), the growth inhibition in test [1] is 77% (active); in test [4], 94% (active). Further, the inhibition was -2% in test [2] and 5% in test [3]. Further, the result in test [5], in test [6], in test [7] and in test [8] was inactive.
With `O=C(/C=C/c1ccc(Cl)cc1)NCCCCCN1CCCN(C(=O)Nc2ccc(Cl)c(C(F)(F)F)c2)CC1`, the values for the growth inhibition in test [1] and in test [4] were 1% and 95% (active), respectively. Further, the results for the inhibition in test [2] and in test [3] were 54% (active) and 1%, respectively. In addition, the outcome in test [5], in test [6], in test [7] and in test [8] was inactive.
In the case of `COc1cc2nc(Nc3ccc4c(ccn4Cc4ccccc4)c3)nc(Nc3ccc4c(ccn4Cc4ccccc4)c3)c2cc1OC`, the growth inhibition in test [1] was 80% (active); in test [4], 89% (active). The figures for the inhibition in test [2] and in test [3] were -6% and 2%, respectively. In addition, the outcome in test [5], in test [6], in test [7] and in test [8] was inactive.
For the molecule `Cc1cc(C(F)(F)F)n2nc(C(=O)N(C)Cc3cncn3Cc3ccc(F)cc3)cc2n1`, the growth inhibition was 96% (active) in test [1] and 101% (active) in test [4]. For the same molecule, the values for the inhibition in test [2] and in test [3] were -1% and 0%, respectively. For the same molecule, the result in test [5], in test [6], in test [7] and in test [8] was inactive.
Take `Cc1ccc2c(=O)c3cc(C)ccc3[nH]c2c1`: the growth inhibition in test [1] was 94% (active); in test [4], 96% (active). Also, the inhibition in test [2] was 10%; in test [3] it was 5%. Also, the outcome in test [5], in test [6], in test [7] and in test [8] was inactive.
As to `CCCCCCN1CCC(NCc2ccc(CN(C)C)cc2)CC1`, the figures for the growth inhibition in test [1] and in test [4] were 26% and 92% (active), respectively. The inhibition in test [2] is 18%; in test [3], 1%. The outcome in test [5], in test [6], in test [7] and in test [8] was inactive.
Regarding `O=C(CCCCCCc1ccccc1)Nc1ccc2nc3c(c(NCc4ccccc4)c2c1)CCCC3`, the growth inhibition in test [1] was 98% (active); in test [4], 101% (active). In addition, the inhibition in test [2] was 19%; in test [3], -3%. Also, the result in test [5], in test [6], in test [7] and in test [8] was inactive.
As for `O=C(/C=C/c1ccc(Cl)c(Cl)c1)NCCCCCN1CCCN(C(=O)Nc2cc(Cl)cc(Cl)c2)CC1`, the growth inhibition in test [1] was 4%; in test [4], 96% (active). Moreover, the values for the inhibition in test [2] and in test [3] were 53% (active) and 6%, respectively. Further, the outcome in test [5], in test [6], in test [7] and in test [8] was inactive.

The values are drawn from PubChem BioAssay.
